Assay outcomes (PubChem)
Tg IFNy HTS – blocks Toxoplasma gondii growth in the presence of IFN-gamma. Toxoplasma gondii growth in IFN-gamma-treated host cells; hits give low values. activity change, negative = inhibition, % (test concentration not listed). actives 3.8% (n = 69,000). AID 1259416; in the data active = activity change below about -70%, passing the limit was not always enough;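 also: host cells are HeLa cells infected with Toxoplasma gondii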
* marks the source's active call; other numbers are inactive results; ! = repeats disagree. This is one part of a sample in which hits are shown more often than they occur.

SMILES	Tg IFNy HTS
Cc1cc(-c2ccc3c(c2)OCCO3)cnc1N	75
C[C@]12CCC3c4ccc(O)cc4CCC3C1CC[C@@H]2O (stereo partly specified)	-74*
O=C(CCc1ccccc1)N1CCC2(CC1)Nc1ccc(Cl)cc1-n1cccc12	-121*
Cc1cccc(CO[C@@H]2CC[C@@H]3[C@H]2OCCN3c2ncc(F)cn2)n1	5
CCOc1ccc(C(=O)NCCc2sc(-c3ccc(Cl)cc3)nc2C)cc1	-82*
NC(=O)c1ccc(I)c([N+](=O)[O-])c1	20
Oc1ccc(COCc2ccccc2)c2cccnc12	-96*
CCn1cnc(NC(=O)NC2CCOC(C)(C)C2)n1 (stereo unspecified)	9
COc1ccc(S(=O)(=O)Nc2cncc(C(=O)Nc3ccc(F)cc3F)c2)cc1OC	35
C=C(C)Cc1c(C)nc(-c2ccc(Cl)cc2)nc1OC(=S)N(CC)CC	-98*
CS(=O)(=O)N[C@@H]1CCN(c2ncccn2)[C@@H]1Cc1ccccc1	4
O=C(NC1CCN(Cc2ccccc2)CC1)c1csc(-c2ccc(N3CCCC3)nc2)n1	-85*
C[C@H](CCC(=O)O)[C@H]1CC[C@H]2[C@@H]3[C@@H](O)C[C@@H]4C[C@H](O)CC[C@]4(C)[C@H]3CC[C@]12C	11
CCOC(=O)c1ccc(Nc2nnc(-n3nc(C)cc3C)c3ccccc23)cc1	-85*
CCS(=O)(=O)N1CCCn2c(nnc2Cn2cccn2)C1	60
Cc1cc(CSc2nc3ccccc3o2)c(C)cc1CSc1nc2ccccc2o1	-3
COc1ccccc1NC(=O)N1CCc2nc(-c3ccc(OC)c(OC)c3)sc2C1	-20
S=c1[nH]nc(-c2ccncc2)n1-c1cccc(Cl)c1	15
CON(C)Cc1csc(NC(=O)OC(C)(C)C)n1	1
O=C(NCC(c1cccnc1)c1c[nH]c2ccccc12)Nc1ccccc1C(F)(F)F (stereo unspecified)	114
FC(F)(F)c1ccc(NCC2CNCCOC2)nc1 (stereo unspecified)	5
CCCN1C(=O)CCc2cc(NC(=O)c3ccc(F)c(Cl)c3)ccc21	-82*
O=c1[nH]c(CNC2CCCC2)nc2ccccc12	16
FC(F)(F)c1oc(-c2ccccc2Cl)cc1-c1nc(-c2cccs2)no1	-4
O=C(NO)c1ccccc1O	-9
SMILES	Tg IFNy HTS
COc1ccc(C)cc1NC(=O)N1CCc2nc(-c3ccc(C)cc3)sc2C1	-13
Cc1cc(C(F)(F)F)nn1CC(=O)N1CCCC1c1cc(C(C)C)on1 (stereo unspecified)	2
CCc1[nH]c2ccc(CNc3cc(COC)ncn3)cc2c1C	-78*
CC(C)C(=O)c1cc(-c2csc(-c3cnccn3)n2)n2ccccc12	-14
CC(=O)Nc1cccc(C(=O)N(Cc2ccsc2)CC2CCCO2)c1 (stereo unspecified)	150
Cc1ccc2c(=O)c(C(=O)O)c[nH]c2n1	-8
O=C(c1ccco1)N(Cc1nc(-c2ccc(Cl)cc2)no1)C1CCCCC1	16
Cc1ccc(N2C(=O)CC(Sc3ccccn3)C2=O)cc1 (stereo unspecified)	-11
O=c1[nH]c(=O)n([C@H]2C[C@H](O)[C@@H](CO)O2)cc1C(F)(F)F	-77*!
CN(C)Cc1ccccc1OCc1cn([C@@H]2CN[C@H](C(=O)O)C2)nn1	13
COc1ccc(/C=C/C(=O)N2CCCC(c3nc(C)ncc3Cc3ccccc3)C2)cc1 (stereo unspecified)	-5
CCOC(=O)c1nc(NCc2ccc3c(c2)OCO3)c2ccccc2n1	9
Cc1ccccc1OCC(=O)NCCc1csc(-c2ccc(Cl)cc2)n1	-14
O=C(NCCc1nc(-c2ccccc2)cs1)C1(c2cccc(F)c2)CCOCC1	8
CCn1c(=O)c(C(=O)Nc2ccc(OC)cc2)c(O)c2ccccc21	116
CNC(=O)N1CCc2cc(C(=O)NCC3CC3)c(NCC3CC3)nc2CC1	-36
CCC1(O)CC2CN(CCc3c([nH]c4ccccc34)C(C(=O)OC)(c3cc4c(cc3OC)N(C)C3C(O)(C(=O)OC)C(C(=O)OC)C5(CC)C=CCN6CCC43C65)C2)C1 (stereo unspecified)	-86*
Cc1ccc(Nc2nc(C(=O)Nc3ccccc3Br)nc3ccccc23)cc1	-32
O=C(NC1CCCCCC1)c1nc(Nc2ccccc2)c2ccccc2n1	-85*
COc1ccc2c(c1)c(=O)oc1cc3occ(C(C)(C)C)c3cc12	-32
O=C(NCc1ccco1)C1CCN(c2nc3ccccc3s2)CC1	30
CSc1cc(-c2ccc(Cl)cc2)[nH]c(=O)c1C#N	56
Fc1ccc(CN(Cc2ccncc2)Cc2cccc3c2OCO3)cc1	-82*
COc1ccc(C2(C(=O)Nc3ccc(N4CCCC4)c4nonc34)CCOCC2)cc1	12
Cc1ccc(S(=O)(=O)N2CCC3(CC2)CN(c2ccccc2)C3=O)cc1	86
O=C(COc1ccc(F)cc1)OCCN1CCOCC1	13
O=C(CC1Nc2c3ccccc3nc(=S)n2C1=O)NCCN1CCN(c2cccc(Cl)c2)CC1 (stereo unspecified)	7
Cc1cccc(-n2cc(-c3ccnc(NC(C)Cc4ccncc4)n3)cn2)c1 (stereo unspecified)	-51
